Measurements taken from PubChem BioAssay (EPA / NIEHS).
Records with an inconclusive call do not appear. The source made the active and inactive calls. The calls were made as follows, unless noted: active = hit-call score of the fitted dose curve at least 0.9, where 1 is the maximum; inconclusive = response in the unintended direction; inactive = score below 0.9.

Assays:
[1] = test system: DIO1 (gene 1733); test: CCTE_GLTED_hDIO1: CCTE's human Deiodinase 1 (DIO1) Inhibition Assay, Great Lakes Toxicology and Ecology Division (GLTED) Lab (AID 2283987);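 also: isolated human DIO1 enzyme in a cell-free setup rather than cells; enzyme activity read as free iodide liberated from substrate via Sandell-Kolthoff colorimetry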
Procedure, shortened: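 Inhibition of human deiodinase 1 is scored as reduced iodide liberation after a 3 h enzyme–chemical incubation, detected colorimetrically by the Sandell-Kolthoff reaction against DMSO controls.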

[2] = target: Nucleoli Translocation, AR (gene 367) (UniProt P10275); test: UPITT_HCI_U2OS_AR_TIF2_Nucleoli_Antagonist: University of Pittsburgh U2OS Androgen Receptor-Transcriptional Intermediary Factor 2 (AR-TIF2) Antagonism High Content Imaging Assay for Nucleoli Translocation (AID 2283997)
Sequence of Nucleoli Translocation, AR (gene 367) (P10275 whole entry, looked up): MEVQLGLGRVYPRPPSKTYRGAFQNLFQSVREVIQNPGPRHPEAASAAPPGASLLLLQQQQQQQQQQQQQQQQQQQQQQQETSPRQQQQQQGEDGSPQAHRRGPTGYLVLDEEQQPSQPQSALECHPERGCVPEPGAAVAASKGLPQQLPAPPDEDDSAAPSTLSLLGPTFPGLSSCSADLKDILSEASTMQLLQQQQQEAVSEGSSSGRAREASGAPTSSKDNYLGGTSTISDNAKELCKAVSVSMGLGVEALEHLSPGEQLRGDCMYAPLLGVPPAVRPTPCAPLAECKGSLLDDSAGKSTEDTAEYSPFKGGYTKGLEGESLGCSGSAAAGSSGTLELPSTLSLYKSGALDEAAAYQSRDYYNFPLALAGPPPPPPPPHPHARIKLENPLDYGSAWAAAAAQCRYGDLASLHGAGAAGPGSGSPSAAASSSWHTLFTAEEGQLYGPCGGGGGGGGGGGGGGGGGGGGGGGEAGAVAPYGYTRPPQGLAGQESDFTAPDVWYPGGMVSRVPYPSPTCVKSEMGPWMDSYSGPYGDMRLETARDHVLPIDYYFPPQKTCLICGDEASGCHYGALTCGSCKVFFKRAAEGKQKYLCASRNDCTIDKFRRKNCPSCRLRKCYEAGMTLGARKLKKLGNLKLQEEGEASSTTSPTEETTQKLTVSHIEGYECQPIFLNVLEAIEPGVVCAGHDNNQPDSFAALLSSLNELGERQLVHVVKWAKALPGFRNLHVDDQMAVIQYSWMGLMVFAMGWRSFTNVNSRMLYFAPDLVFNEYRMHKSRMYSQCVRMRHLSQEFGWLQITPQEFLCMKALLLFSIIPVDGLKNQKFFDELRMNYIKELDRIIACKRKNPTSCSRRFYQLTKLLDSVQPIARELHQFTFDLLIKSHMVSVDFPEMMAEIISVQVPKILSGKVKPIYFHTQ
Procedure, shortened: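 Antagonism is read as loss of nucleolar AR-RFP signal relative to DHT, imaged in U2OS cells also carrying GFP-TIF2. Compounds screened at 20 uM final, 0.2% DMSO; primary actives retested in triplicate.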

[3] = target: Nucleoli Translocation, AR (gene 367) (UniProt P10275); test: UPITT_HCI_U2OS_AR_TIF2_Nucleoli_Agonist: University of Pittsburgh U2OS Androgen Receptor-Transcriptional Intermediary Factor 2 (AR-TIF2) Agonism High Content Imaging Assay for Nucleoli Translocation (AID 2283998)
Procedure, shortened: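 Readout is red (AR-RFP) fluorescence localized to nucleoli, measured by high-content imaging and analysed for increase relative to DMSO. Compound series spanned 0.195 to 50 uM final in 0.5% DMSO.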

[4] = target: PGR (gene 5241) (UniProt P06401); test: TOX21_PR_BLA_Followup_Antagonist_ratio: Tox21 HEK293 Progesterone Receptor (PR) Antagonism Beta-lactamase Follow-Up Assay, Ratio (AID 2283934);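 also: PR-UAS-bla HEK293T cells stimulated with 1 nM R5020 agonist for 16 hr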
Sequence of PGR (gene 5241) (P06401 whole entry, looked up): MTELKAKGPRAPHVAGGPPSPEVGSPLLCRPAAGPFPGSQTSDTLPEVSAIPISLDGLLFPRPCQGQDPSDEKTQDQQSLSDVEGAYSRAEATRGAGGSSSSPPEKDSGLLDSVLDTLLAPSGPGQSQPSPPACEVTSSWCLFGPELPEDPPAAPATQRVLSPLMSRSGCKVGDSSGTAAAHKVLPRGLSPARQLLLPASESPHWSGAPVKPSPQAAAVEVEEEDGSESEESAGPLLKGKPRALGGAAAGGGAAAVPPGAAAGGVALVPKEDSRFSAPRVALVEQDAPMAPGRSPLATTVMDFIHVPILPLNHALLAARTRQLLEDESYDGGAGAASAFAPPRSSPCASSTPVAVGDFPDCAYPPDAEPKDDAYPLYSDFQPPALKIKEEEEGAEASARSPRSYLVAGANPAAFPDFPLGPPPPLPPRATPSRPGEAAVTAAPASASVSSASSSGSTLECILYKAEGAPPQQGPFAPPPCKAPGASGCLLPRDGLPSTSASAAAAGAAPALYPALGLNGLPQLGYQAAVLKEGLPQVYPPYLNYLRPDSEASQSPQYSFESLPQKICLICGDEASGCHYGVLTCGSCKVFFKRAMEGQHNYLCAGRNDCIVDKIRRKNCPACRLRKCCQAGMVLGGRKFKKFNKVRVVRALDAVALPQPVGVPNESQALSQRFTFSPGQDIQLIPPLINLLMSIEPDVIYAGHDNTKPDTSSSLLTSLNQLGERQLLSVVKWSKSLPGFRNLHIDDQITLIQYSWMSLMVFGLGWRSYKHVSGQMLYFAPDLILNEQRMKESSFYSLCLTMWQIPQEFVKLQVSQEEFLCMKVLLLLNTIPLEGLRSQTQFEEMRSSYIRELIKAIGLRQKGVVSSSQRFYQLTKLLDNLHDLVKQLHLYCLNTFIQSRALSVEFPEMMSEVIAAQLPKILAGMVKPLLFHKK
Procedure, shortened: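 Cells are plated, rested 6 hr, then dosed with test compound in DMSO and challenged with 1 nM promegestone. After 16 hr incubation, substrate loading for 2 h at room temperature precedes fluorescence reading; viability is measured in the same wells.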

[5] = TOX21_PR_BLA_Followup_Agonist_viability: Viability Assessment in the Tox21 HEK293 Progesterone Receptor (PR) Agonism Beta-lactamase Follow-Up Assay (AID 2283935);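 also: signal loss means lower viability so actives are cytotoxic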
Procedure, shortened: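 Cells were plated in medium with 2% charcoal-stripped FBS and rested 6 hr. Compounds in DMSO were then added for 16 hr at 37C, followed by the FRET substrate step and CellTiter-Glo luminescence after 30 min.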

[6] = TOX21_PR_BLA_Followup_Antagonist_viability: Viability Assessment in the Tox21 HEK293 Progesterone Receptor (PR) Antagonism Beta-lactamase Follow-Up Assay (AID 2283936);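 also: cells exposed to compound with R5020 agonist for 16 h; hits lower the luminescence signal meaning cytotoxicity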
Procedure, shortened: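 PR-UAS-bla HEK293T cells in medium with 2% charcoal-stripped FBS were treated with compounds plus R5020 for 16 hr at 37C. After the beta-lactamase read, CellTiter-Glo was added to the same wells and luminescence read after 30 min at room temperature.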

[7] = target: PGR (gene 5241) (UniProt P06401); test: TOX21_PR_LUC_Followup_Antagonist: Tox21 HEK293 Progesterone Receptor (PR) Antagonism Luciferase Follow-Up Assay (AID 2283938);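 also: curve fitted upward as signal gain over DMSO baseline despite antagonist label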
Procedure, shortened: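 Cells are grown 5 days in charcoal-stripped-FBS assay medium, plated, left 5 h, then dosed with compound and incubated 16 h. ONE-Glo reagent is added and luminescence read after 30 min.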

[8] = TOX21_PR_LUC_Followup_Agonist_viability: Viability Assessment in the Tox21 HEK293 Progesterone Receptor (PR) Agonism Luciferase Follow-Up Assay (AID 2283941);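 also: loss of signal means cytotoxicity so actives lower viability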
Procedure, shortened: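 Multiplexed viability endpoint of the PR agonist luciferase follow-up: HEK293-PR-A-luc cells treated 16 h at 37C, with viability scored as decrease in CellTiter-Glo ATP signal.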

[9] = target: Thyroid hormone receptor alpha (Rattus norvegicus) + Thyroid hormone receptor beta (Rattus norvegicus) (UniProt P18113+P63059); test: TOX21_TR_LUC_GH3_Agonist_Followup: Tox21 GH3 Thyroid Hormone Receptor Agonism Luciferase Follow-Up Assay (AID 2283939)
Sequence of Thyroid hormone receptor alpha (Rattus norvegicus) + Thyroid hormone receptor beta (Rattus norvegicus) (P63059 whole entry, looked up): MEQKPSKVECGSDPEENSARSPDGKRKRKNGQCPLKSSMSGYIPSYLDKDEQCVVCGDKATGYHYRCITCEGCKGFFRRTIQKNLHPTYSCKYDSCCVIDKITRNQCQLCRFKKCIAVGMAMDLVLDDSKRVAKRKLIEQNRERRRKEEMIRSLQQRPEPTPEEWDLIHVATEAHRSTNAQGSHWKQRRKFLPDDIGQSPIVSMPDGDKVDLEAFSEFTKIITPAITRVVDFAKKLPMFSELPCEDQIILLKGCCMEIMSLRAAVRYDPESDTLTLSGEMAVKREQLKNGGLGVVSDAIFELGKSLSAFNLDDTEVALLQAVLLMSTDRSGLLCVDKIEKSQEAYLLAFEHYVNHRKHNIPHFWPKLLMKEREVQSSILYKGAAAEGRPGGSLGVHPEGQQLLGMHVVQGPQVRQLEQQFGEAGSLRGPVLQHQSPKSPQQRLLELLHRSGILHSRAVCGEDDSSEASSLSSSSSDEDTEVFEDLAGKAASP
Sequence of Thyroid hormone receptor alpha (Rattus norvegicus) + Thyroid hormone receptor beta (Rattus norvegicus) (P18113 whole entry, looked up): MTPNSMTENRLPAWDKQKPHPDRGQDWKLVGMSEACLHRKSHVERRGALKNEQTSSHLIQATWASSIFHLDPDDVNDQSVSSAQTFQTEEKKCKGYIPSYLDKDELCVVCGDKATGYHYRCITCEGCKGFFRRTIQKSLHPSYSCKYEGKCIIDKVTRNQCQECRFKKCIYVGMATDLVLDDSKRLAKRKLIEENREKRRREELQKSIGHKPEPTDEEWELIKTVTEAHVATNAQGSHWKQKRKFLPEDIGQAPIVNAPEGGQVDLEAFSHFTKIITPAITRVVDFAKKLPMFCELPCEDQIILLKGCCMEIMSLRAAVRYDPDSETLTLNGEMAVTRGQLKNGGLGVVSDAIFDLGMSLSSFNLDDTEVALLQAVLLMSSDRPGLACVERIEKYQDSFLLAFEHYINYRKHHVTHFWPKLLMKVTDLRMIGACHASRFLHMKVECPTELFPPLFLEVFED
Procedure, shortened: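 Agonist-mode confirmatory run: 15 concentrations (5 nM to 92 uM final) on GH3 rat pituitary cells, 24 h at 37C/5% CO2, T3 as positive control. Luminescence read with ONE-Glo after 30 min.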

[10] = target: THRA (gene 7067) (UniProt P10827); test: TOX21_TRA_COA_Agonist_Followup_ratio: Tox21 Thyroid Hormone Receptor alpha Agonism through Coactivator Recruitment Follow-Up Assay, Ratio (AID 2283948; active = hit-call score of the fitted dose curve at least 0.9, where 1 is the maximum; inactive = score below 0.9)
Sequence of THRA (gene 7067) (P10827 whole entry, looked up, the tested form may be a part): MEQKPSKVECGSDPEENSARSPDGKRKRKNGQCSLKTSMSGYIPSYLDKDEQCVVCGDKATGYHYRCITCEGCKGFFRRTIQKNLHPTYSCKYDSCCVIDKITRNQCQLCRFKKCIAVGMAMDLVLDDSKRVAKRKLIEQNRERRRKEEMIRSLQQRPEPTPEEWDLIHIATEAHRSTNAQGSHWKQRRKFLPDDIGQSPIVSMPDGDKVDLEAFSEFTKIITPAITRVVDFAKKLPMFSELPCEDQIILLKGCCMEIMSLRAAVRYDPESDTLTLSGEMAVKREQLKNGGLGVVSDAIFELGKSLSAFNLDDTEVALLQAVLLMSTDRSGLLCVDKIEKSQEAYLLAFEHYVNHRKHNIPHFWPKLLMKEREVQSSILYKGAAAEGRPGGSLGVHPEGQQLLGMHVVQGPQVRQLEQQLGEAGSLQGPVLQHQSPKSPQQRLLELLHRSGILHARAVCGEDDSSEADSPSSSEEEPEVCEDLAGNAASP
Procedure, shortened: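 Follow-up specificity assay in which TRα ligand-binding domain, expressed as a GST fusion, recruits a fluorescein-labelled SRC-2 peptide. Energy transfer from a terbium anti-GST antibody gives the acceptor/donor ratio, fitted upward relative to DMSO.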

[11] = target: THRB (gene 7068) (UniProt P10828); test: TOX21_TRB_BLA_Agonist_Followup_ratio: Tox21 Thyroid Hormone Receptor beta Agonism Beta-lactamase (BLA) Follow-Up Assay, Ratio (AID 2283954)
Sequence of THRB (gene 7068) (P10828 whole entry, looked up, the tested form may be a part): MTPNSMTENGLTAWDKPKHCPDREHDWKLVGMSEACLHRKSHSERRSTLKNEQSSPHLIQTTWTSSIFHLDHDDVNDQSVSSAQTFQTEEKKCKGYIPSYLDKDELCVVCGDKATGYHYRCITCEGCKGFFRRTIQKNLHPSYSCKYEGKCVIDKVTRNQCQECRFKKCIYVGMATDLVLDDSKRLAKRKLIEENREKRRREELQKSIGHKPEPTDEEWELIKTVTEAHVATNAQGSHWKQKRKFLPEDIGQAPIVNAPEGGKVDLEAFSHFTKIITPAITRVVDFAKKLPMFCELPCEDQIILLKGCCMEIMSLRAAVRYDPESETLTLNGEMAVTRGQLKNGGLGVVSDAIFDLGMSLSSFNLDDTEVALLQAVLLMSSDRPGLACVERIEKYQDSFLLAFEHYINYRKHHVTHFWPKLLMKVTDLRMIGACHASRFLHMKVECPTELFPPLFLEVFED
Procedure, shortened: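 Agonist mode: compounds (11-point, triplicate) incubated 18 h with HEK293T cells carrying GAL4-DBD/human TRβ-LBD and UAS-β-lactamase. Blue/green (460/530 nm) FRET ratio read after 2 h CCF4-AM loading; CellTiter-Glo viability run in the same plates.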

[12] = target: THRB (gene 7068) (UniProt P10828); test: TOX21_TRB_COA_Agonist_Followup_ratio: Tox21 Thyroid Hormone Receptor beta Agonism through Coactivator Recruitment Follow-Up Assay, Ratio (AID 2283963; active = hit-call score of the fitted dose curve at least 0.9, where 1 is the maximum; inactive = score below 0.9)
Procedure, shortened: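 Agonism is measured as coactivator recruitment in a purified-protein TR-FRET format, using GST-TRβ LBD at 5.0 nM, fluorescein-SRC-2 peptide at 200 nM and Tb-labeled anti-GST antibody at 2 nM. Values are 520:495 nm ratios relative to DMSO (0%) and T3 (100%).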

[13] = target: Retinoic acid receptor RXR-alpha (Homo sapiens) (UniProt P19793); test: TOX21_TR_RXR_BLA_Agonist_Followup_ratio: Tox21 Thyroid Hormone Receptor beta Retinoid X Receptor alpha (RXRa) Agonism Beta-lactamase (BLA) Follow-Up Assay, Ratio (AID 2283968)
Sequence of Retinoic acid receptor RXR-alpha (Homo sapiens) (P19793 whole entry, looked up): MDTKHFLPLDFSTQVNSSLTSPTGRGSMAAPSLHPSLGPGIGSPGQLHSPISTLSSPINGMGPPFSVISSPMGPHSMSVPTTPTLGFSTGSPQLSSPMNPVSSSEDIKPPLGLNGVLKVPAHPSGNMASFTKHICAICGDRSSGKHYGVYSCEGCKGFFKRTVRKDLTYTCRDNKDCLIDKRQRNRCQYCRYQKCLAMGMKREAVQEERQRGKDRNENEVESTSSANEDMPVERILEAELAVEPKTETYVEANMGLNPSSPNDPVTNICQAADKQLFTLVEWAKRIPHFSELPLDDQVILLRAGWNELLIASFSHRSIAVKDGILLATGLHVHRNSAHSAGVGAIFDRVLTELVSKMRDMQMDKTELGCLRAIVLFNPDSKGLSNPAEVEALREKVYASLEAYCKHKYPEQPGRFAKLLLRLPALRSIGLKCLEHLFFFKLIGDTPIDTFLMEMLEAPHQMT
Procedure, shortened: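 Cells were first allowed to attach for 5 h, after which compounds in DMSO were pinned at 11 concentrations and incubated 16 h at 37C. LiveBLAzer CCF4-AM substrate was then added for 2 h at room temperature before reading 460 and 530 nm fluorescence.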

[14] = TOX21_TR_RXR_BLA_Agonist_Followup_viability: Viability Assessment in the Tox21 Thyroid Hormone Receptor beta Retinoid X Receptor alpha (RXRa) Agonism Beta-lactamase (BLA) Follow-Up Assay (AID 2283970)
Procedure, shortened: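 Viability counter-screen run alongside the RXRa bla follow-up: HEK293T reporter cells were treated for 16h at 37C in stripped-serum medium, then ATP was quantified by luciferase-coupled CellTiter-Glo. Decreased signal relative to DMSO marked cytotoxicity.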

[15] = target: Ratio of Nucleoli Translocation and Cytoplasm, AR (gene 367) (UniProt P10275); test: UPITT_HCI_U2OS_AR_TIF2_Nucleoli_Cytoplasm_Ratio_Antagonist: University of Pittsburgh U2OS Androgen Receptor-Transcriptional Intermediary Factor 2 (AR-TIF2) Antagonism High Content Imaging Assay for Ratio of Nucleoli Translocation and Cytoplasm (AID 2283999);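 also: antagonists lower the DHT-driven ratio of nucleolar to cytoplasmic red signal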
Sequence of Ratio of Nucleoli Translocation and Cytoplasm, AR (gene 367) (P10275 whole entry, looked up): as the sequence (P10275 whole entry, looked up) above
Procedure, shortened: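 Compounds were added to U2OS cells carrying red-fluorescent AR and green-fluorescent TIF2, first at 20 uM, with hits confirmed in triplicate and titrated from 0.195 to 50 uM. Nucleolar versus cytoplasmic AR-RFP fluorescence was then quantified by imaging, with analysis relative to DHT.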

[16] = CEETOX_H295R_DOC_noMTC: CeeTox H295R High-throughput Steroidogenesis Assay for DOC, maximum tolerated concentration (MTC) filtered results only (AID 2283918; active = hit-call score of the fitted dose curve at least 0.9, where 1 is the maximum; inactive = score below 0.9); details: actives raise or lower the signal
Procedure, shortened: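 11-Deoxycorticosterone secreted by human adrenal H295R cells quantified by HPLC-MS/MS after 48 h chemical exposure (0.1% DMSO), following 48 h 10 uM forskolin prestimulation. Concentrations not filtered by MTT-derived MTC; bidirectional fitting.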

[17] = CEETOX_H295R_PROG_noMTC: CeeTox H295R High-throughput Steroidogenesis Assay for Progesterone (PROG), maximum tolerated concentration (MTC) filtered results only (AID 2283920; active = hit-call score of the fitted dose curve at least 0.9, where 1 is the maximum; inactive = score below 0.9); details: actives raise or lower the signal
Procedure, shortened: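 Progesterone secreted into medium was measured by HPLC-MS/MS after MTBE extraction, following 48 h chemical exposure (0.1% DMSO) of forskolin-prestimulated (10 uM, 48 h) H295R adrenal cells. Gain or loss fitted against DMSO; no MTC filtering.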

[18] = CEETOX_H295R_TESTO_noMTC: CeeTox H295R High-throughput Steroidogenesis Assay for Testosterone (TESTO), maximum tolerated concentration (MTC) filtered results only (AID 2283924; active = hit-call score of the fitted dose curve at least 0.9, where 1 is the maximum; inactive = score below 0.9); details: actives raise or lower the signal
Procedure, shortened: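 Medium testosterone, measured by HPLC-MS/MS after liquid-liquid extraction, was fitted in both directions relative to DMSO without MTC filtering. Adrenal H295R cells received 48 h chemical exposure (0.1% DMSO final) after 48 h forskolin (10 uM) prestimulation; viability by MTT.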

[19] = CEETOX_H295R_ESTRADIOL_noMTC: CeeTox H295R High-throughput Steroidogenesis Assay for Estradiol, maximum tolerated concentration (MTC) filtered results only (AID 2283919; active = hit-call score of the fitted dose curve at least 0.9, where 1 is the maximum; inactive = score below 0.9); details: actives raise or lower the signal
Procedure, shortened: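 Readout: dansyl-derivatized estradiol quantified by LC-MS/MS in medium from H295R cells dosed 48 h (0.1% DMSO) following 48 h forskolin (10 uM) prestimulation. Gain or loss of signal fitted against DMSO; no MTC filtering applied.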

[20] = CEETOX_H295R_ESTRONE_noMTC: CeeTox H295R High-throughput Steroidogenesis Assay for Estrone, maximum tolerated concentration (MTC) filtered results only (AID 2283921; active = hit-call score of the fitted dose curve at least 0.9, where 1 is the maximum; inactive = score below 0.9); details: actives raise or lower the signal
Procedure, shortened: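 Estrone in spent medium, quantified by tandem MS following dansyl chloride derivatization, after 48 h chemical exposure (0.1% DMSO) of forskolin-prestimulated (10 uM, 48 h) H295R cells; concentrations not MTC-filtered, bidirectional fit against DMSO.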

With `CC(Cc1ccc(O)c(O)c1)C(C)Cc1ccc(O)c(O)c1` (centres undefined) the AC50 [1] was 6.62 µM (active).
With `O=C(Cl)C(F)(F)C(F)(F)C(F)(F)C(F)(F)C(F)(F)C(F)(F)C(F)(F)C(F)(F)F` the AC50 [1] was 165 µM (active).
In the case of `[Co]`, the outcome [2] is reported as “inactive” and the outcome [3] is reported as “inactive”.
With `C#C[C@]1(O)CC[C@H]2[C@@H]3CCc4cc(OC)ccc4[C@H]3CC[C@@]21C` the outcome [4] was “inactive”, the outcome [5] was “inactive” and the outcome [6] was “inactive”. For the same compound, the outcome [7] was “inactive” and the outcome [8] was “inactive”.
With `O=C(O)C=C(C(F)(F)F)C(F)(F)F` the AC50 [1] was 20.2 µM (active).
With `O=C(O)C(F)(F)C(F)(F)C(F)(F)C(F)(F)C(F)(F)C(F)(F)C(F)(F)C(F)(F)C(F)(F)C(F)(F)C(F)(F)C(F)(F)F` the AC50 [1] was 39 µM (active).
For `O=C(O)C(F)(F)C(F)(F)C(F)(F)C(F)(F)C(F)(F)C(F)(F)C(F)(F)C(F)(F)C(F)(F)C(F)F`, the AC50 [1] was 88.7 µM (active).
In the case of `O=S(=O)(O)c1ccc2ccccc2c1`, the outcome [9] is reported as “inactive”, the outcome [10] is reported as “inactive” and the outcome [11] is reported as “inactive”. For the same compound, the outcome [12] was “inactive”, the outcome [13] was “inactive” and the outcome [14] was “inactive”.
In the case of `O=C(O)C(F)(F)C(F)(F)C(F)(F)C(F)(F)C(F)(F)C(F)(F)C(F)(F)C(F)(F)Cl`, the outcome [1] is reported as “inactive”.
With `CCCCCCOC(=O)c1ccccc1O` the outcome [2] was “inactive”, the outcome [3] was “inactive” and the outcome [15] was “inactive”.
With `C=CC(=O)OCC(F)(F)C(F)(F)C(F)(F)C(F)(F)COC(=O)C=C` the AC50 [1] was 5.82 µM (active).
For `CCCCCCCOC(=O)c1ccccc1C(=O)OCCCCCCC`, the outcome [16] was “inactive”, the outcome [17] was “inactive” and the outcome [18] was “inactive”.
In the case of `CCCCCCC(C)OC(=O)CCCCC(=O)OC(C)CCCCCC` (centres undefined), the outcome [2] is reported as “inactive”.
In the case of `CN(C)Cc1ccccc1O`, the outcome [2] is reported as “inactive”, the outcome [3] is reported as “inactive” and the outcome [15] is reported as “inactive”.
In the case of `O=C(O)C(F)(F)C(F)(F)C(F)(F)C(F)(F)C(F)(F)C(F)(F)C(F)(F)C(F)(F)C(F)(F)C(F)(F)C(F)(F)C(F)(F)C(F)(F)F`, the AC50 [1] is reported as 23.7 µM (active).
For `CNC(=S)NC`, the outcome [2] was “inactive” and the outcome [15] was “inactive”.
For `COC(=O)C1CCC(C(=O)OC)CC1` (centres undefined), the outcome [19] was “inactive”, the outcome [17] was “inactive” and the outcome [20] was “inactive”.
In the case of `CCN(Cc1cccc(S(=O)(=O)O)c1)c1ccc(C(=C2C=CC(=[N+](CC)Cc3cccc(S(=O)(=O)O)c3)C=C2)c2ccc(O)cc2S(=O)(=O)[O-])cc1`, the AC50 [1] is reported as 65 µM (active).
For `CC(C)OC(=O)c1ccccc1C(=O)OC(C)C`, the outcome [16] was “inactive” and the outcome [17] was “inactive”.
With `C(=C(c1ccccc1)c1ccccc1)c1ccccc1` the AC50 [4] was 30.7 µM (active), the outcome [5] was “inactive” and the outcome [6] was “inactive”. The AC50 [7] was 32.3 µM (active).
For `Nc1ccc(S(=O)(=O)Nc2nccs2)cc1`, the outcome [14] was “inactive”.
